In PubChem BioAssay (NCI):
Compounds without any hit were thinned out: in the full panel of roughly 79,000, 15% have a hit. Unmarked numbers belong to inactive results. Calls of active or inactive are those of the source. Rule as the data show it: active = growth inhibition above about 70%; inactive = the rest.

Assays:
[1] = NCI Yeast Anticancer Drug Screen. Data for the rad50 strain (AID 155);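 also: 0% = growth of vehicle-only cultures of the same strain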; details: S. cerevisiae rad50 strain growth inhibition; at 50.0 µM; hits give high values
How it was run: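 A DNA repair-deficient yeast mutant serves as the test organism; compound-induced growth inhibition is calculated against vehicle-treated cells.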

[2] = NCI Yeast Anticancer Drug Screen. Data for the mec2-1 strain (AID 157); details: S. cerevisiae mec2-1 strain, at 50.0 µM, hits give high values
How it was run: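 Growth inhibition is read against vehicle-treated controls after compound exposure of the mec2-1 yeast strain, which is defective in DNA damage repair or cell cycle control.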

[3] = NCI Yeast Anticancer Drug Screen. Data for the sgs1 mgt1 strain (AID 161);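 also: 0% = growth of cultures given vehicle only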; details: S. cerevisiae sgs1 mgt1 strain, at 50.0 µM, hits give high values
How it was run: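 Growth of a repair-deficient yeast mutant was monitored after compound treatment and expressed as inhibition relative to vehicle-treated cultures.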

[4] = NCI Yeast Anticancer Drug Screen. Data for the cln2 rad14 strain (AID 165);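 also: 0% = growth equal to vehicle treated cultures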; details: S. cerevisiae cln2 rad14 strain, at 50.0 µM, hits give high values
How it was run: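 Growth inhibition, relative to vehicle-treated controls, is the read-out. The test organism is a yeast strain with defined genetic alterations, cln2 rad14.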

[5] = NCI Yeast Anticancer Drug Screen. Data for the bub3 strain (AID 167); details: S. cerevisiae bub3 mutant strain, at 50.0 µM, hits give high values
How it was run: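 Inhibition values come from growth of compound-treated mutant yeast normalised to vehicle-treated controls.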

[6] = NCI Yeast Anticancer Drug Screen. Data for the mlh1 rad18 strain (AID 175); details: S. cerevisiae mlh1 rad18 strain growth inhibition; at 50.0 µM; hits give high values
How it was run: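 Cells of a genetically altered yeast strain, deficient in DNA damage repair, were treated with compound. Their growth was then compared with that of vehicle-treated cultures to give inhibition.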

| Compound | growth inhibition [1] | growth inhibition [2] | growth inhibition [3] | growth inhibition [4] | growth inhibition [5] | growth inhibition [6] |
| --- | --- | --- | --- | --- | --- | --- |
| C=CC1=C(C)C2=NC1=CC1=NC(=CC3=C(C)C4=C(O)C(C(=O)OC)C(=C5NC(=C2)C(C)C5CCC(=O)OC)C4=N3)C(CC)=C1C (stereo not drawn) | 10.1% | 11.3% | -48.8% | 7.95% | 4.95% | -12.5% |
| Nc1cc(=O)c2n[nH]nc2[nH]1 | -29.9% | 0.7% | -17.1% | -21.6% | -14.3% | -16.9% |
| Nc1ccc(P(=O)(Nc2ccc3ccccc3c2)Nc2ccc3ccccc3c2)cc1 | 83.2% (active) | 67.5% | 89.2% (active) | 79.9% (active) | 83.2% (active) | 91.2% (active) |
| O=C(NC(=O)c1ccc(Cl)c(Cl)c1)Nc1ccc(Cl)cc1 | -1.45% | -13.8% | -6.35% | -32.6% | 11.2% | 8% |
| O=c1[nH]c2ccccc2c(O)c1/C=N/C(=S)NCc1ccccc1 | -23.1% | -23.8% | 3.95% | 0.2% | 0.7% | -37.2% |
| CCN(C(=S)Nc1cccc2ccccc12)c1ccccc1 | -4.05% | -11.3% | 11.7% | 2.4% | -3.65% | -7.9% |
| CC(C)CN(CC(C)C)C(=O)c1ccc([N+](=O)[O-])cc1 | -7.3% | 22.8% | 16.9% | -26.2% | 38.1% | 20.9% |
| O=C1c2cc(F)ccc2-c2c(F)cc(F)cc21 | 19.9% | -6.4% | -2.1% | 40.5% | -3.85% | -8.8% |
| CCCCNC(=O)c1ccccc1N | -20.2% | -6.15% | -30.7% | -8% | -16% | -22.4% |
| [N-]=[N+]=NC(=O)c1cnn(-c2ccccc2)c1N | 9.65% | 18.9% | 9.4% | -27.4% | 14.6% | 2.2% |
| Cn1ncc2[nH]c(=O)n(OS(=O)(=O)c3ccccc3)c(=O)c21 | 17.3% | -16.9% | -15.5% | 4.3% | 0.9% | 5% |
| O=C1OC(=O)c2ccc(SCC(O)CCl)c3cccc1c23 (stereo not drawn) | 99.4% (active) | 99.5% (active) | 98.7% (active) | 95.8% (active) | 98.9% (active) | 99.2% (active) |
| O=c1[nH]cc([N+](=O)[O-])c(=O)[nH]1 | 14.3% | 13.1% | 8.25% | 14.7% | 16.9% | 11.2% |
| CC(=O)Oc1cc(C)c2c(c1C)C1OC(=O)C(C)C1CC2 (stereo not drawn) | 12.6% | -12.7% | 18.6% | 16.3% | 4.8% | 17.1% |
| BrC1CC2CC1C1C2CC2OC21 (stereo not drawn) | -26.9% | -12.7% | -22.4% | -3.9% | 9.2% | -48.2% |
| CCCCCCCCCCCCCC#N | 5.85% | -3.55% | 3.35% | 5.25% | 1.65% | 25.8% |
| CCOC(=O)C1SC(=Nc2ccc(Cl)cc2Cl)N=C1C (stereo not drawn) | -0.75% | -10.3% | 4.4% | -19.2% | -2.85% | -10.8% |
| C=CC1=C(C)C2=NC1=CC1=NC(=CC3=C(C)C4=C(O)CC(=C5NC(=C2)C(C)C5CCC(=O)OC)C4=N3)C(CC)=C1C (stereo not drawn) | 8.85% | -1.5% | 19.4% | 3.65% | -2.05% | 22.2% |
| N#Cc1cc(F)c(N)c(F)c1 | -2.25% | 7.95% | 2.2% | 9.95% | -0.35% | 3.8% |

| Compound | growth inhibition [1] | growth inhibition [2] | growth inhibition [3] | growth inhibition [4] | growth inhibition [5] | growth inhibition [6] |
| --- | --- | --- | --- | --- | --- | --- |
| C/C(=N/N(CCCCN(/N=C(/C)c1ccccc1)c1ccccc1)c1ccccc1)c1ccccc1 | 48.5% | 13.2% | 17.1% | 26.3% | 1.55% | 39.2% |
| N#CC1CCCCCC1 | 0.8% | -12.4% | 5.7% | 2.6% | 8.15% | 5.85% |
| CCOC(=O)C(C(=O)OCC)c1cc(-c2cc3ccccc3o2)oc(=O)c1C#N | 47.7% | 20.5% | 10.2% | 15.8% | -4.15% | 30.1% |
| COC(=O)C(N)C(C)C (stereo not drawn) | 13.8% | 9.15% | -10.3% | -6.9% | 4.55% | 0.35% |
| COc1ccc(Cl)cc1NC(=O)c1cccc([N+](=O)[O-])c1 | -2.45% | 0.7% | 12.9% | -13.9% | 16.9% | -1.25% |
| CC(=O)OCC1OC(n2cnc([N+](=O)[O-])c2Br)C(OC(C)=O)C1OC(C)=O (stereo not drawn) | 15.1% | 15.4% | 18.8% | 25.5% | 6.05% | 21.8% |
| COc1ccc(CC(N)C(N)=O)cc1 (stereo not drawn) | -6.25% | -0.65% | -4% | -12% | -0.3% | 6.5% |
| CCCCC1CCC2CCCCC2C1 (stereo not drawn) | 3.4% | -2.5% | -8.05% | -18.1% | -11.2% | 8% |
| O=C1NC(CN2CCCC(O)C2)C(=O)NC1CN1CCCC(O)C1 (stereo not drawn) | 2% | 9.35% | 13.3% | -22.8% | -4.45% | 7.6% |
| O=C(CCBr)OCCC1CCCCC1 | -1.95% | -2.45% | -0.8% | -16.1% | -7.05% | 5.6% |
| O=C(CCCc1ccccn1)c1ccccc1 | 1.8% | 3.85% | 2.5% | 5.35% | -31.6% | -1.45% |
| c1cc(C[S+]2CCCC2)ccc1C[S+]1CCCC1 | -17.9% | -30.9% | -32% | -21.1% | -12.4% | -22.3% |
| OCCCN1CCN(CCO)CC1 | -42% | -14.8% | -12.7% | -48.9% | 4.25% | -2.25% |
| Nc1nnc(N)c2nc(-c3ccccc3)c(-c3ccccc3)nc12 | 10.4% | 16.4% | 28.1% | -14.8% | 8.15% | 20.9% |
| COC(=O)[C@H](Cc1c[nH]c2ccccc12)NP(=O)(O)OCC1C=CC(n2cc(C)c(=O)[nH]c2=O)O1 (stereo partly drawn) | -8.5% | -7.75% | -9.6% | 6.8% | -13.1% | -49.7% |
| COc1ccc(-n2nnnc2C2(Nc3ccccc3)CCN(Cc3ccccc3)CC2)cc1 | -22.4% | -8.4% | -1.4% | 2.65% | -2.15% | 10.4% |
| NC1c2c(Br)sc(N3CCCC3)c2C(=O)C1O (stereo not drawn) | 8.05% | -3.5% | -5.25% | -5.35% | -16.4% | -30.3% |
| CCCCC[N+]1([O-])CCOCC1 | 4.05% | -4.1% | -7.1% | -24.4% | -3.1% | 1.05% |
| COC1=C(NCCc2ccccc2)C(=O)C(OC)=C(NCCc2ccccc2)C1=O | -43.2% | -4.7% | 18.9% | -22.3% | 1.5% | -11.6% |
